Results filed as inconclusive are left out. Entries that show only a call come without a potency. Calls of active or inactive are those of the source. Calls follow the shape of the dose curve; as a rule, active = well fitted curve in the direction sought with a large enough effect; inconclusive = small, poorly fitted or top-dose-only effect, or another doubt; inactive = no such curve, though single readings can be large; an effect the other way counts as inactive or inconclusive.
What follows are compounds tested against Ferritin light chain (Equus caballus) (UniProt P02791) (assay: qHTS Validation Assay for Identification of Novel General Anesthetics (AID 2323)). Details: horse apoferritin, anesthetic-site fluorescent probe displacement; series mostly up to 76.9 µM.
Chain of Ferritin light chain (Equus caballus) (P02791 2-175 limits assumed): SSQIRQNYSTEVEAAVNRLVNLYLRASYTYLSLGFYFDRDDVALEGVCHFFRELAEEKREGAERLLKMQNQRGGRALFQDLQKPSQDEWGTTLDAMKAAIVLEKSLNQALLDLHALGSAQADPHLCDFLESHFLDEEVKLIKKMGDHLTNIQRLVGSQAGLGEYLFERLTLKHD
Summary of the method: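 10 uM horse-spleen apoferritin + 1-AMA (50% saturated, PBS); cpd pin-transferred, 10 min RT. Ex 380/Em 535 nm endpoint. Activity normalized between free 1-AMA and 1-AMA/apoferritin; 4-parameter Hill fit of concentration-response.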

Compound	outcome
CCCCNC(=O)NS(=O)(=O)c1ccc(C)cc1	inactive
CN(C(=O)CCCOc1ccc2[nH]c(=O)ccc2c1)C1CCCCC1	inactive
O=C1NCN(c2ccccc2)C12CCN(CCCC(c1ccc(F)cc1)c1ccc(F)cc1)CC2	inactive
NC(Cc1ccc(Cl)cc1)C(=O)O (stereo unspecified)	inactive
CCN(Cc1ccncc1)C(=O)C(CO)c1ccccc1 (stereo unspecified)	inactive
Fc1ccc(C(c2ccc(F)cc2)N2CCN(C/C=C/c3ccccc3)CC2)cc1	inactive
Cc1scc2c1N(C(=O)CN1CCN(C)CC1)c1ccccc1NC2=O	inactive
COc1cc(Cc2cnc(N)nc2N)cc(OC)c1OC	inactive
CC(=O)Oc1cc(C(C)C)c(OCCN(C)C)cc1C	inactive
CO[C@@]1(NC(=O)CSCC#N)C(=O)N2C(C(=O)O)=C(CSc3nnnn3C)CS[C@@H]21	inactive
CC(=O)OCC1=C(C(=O)O)N2C(=O)[C@@H](NC(=O)Cc3cccs3)[C@H]2SC1	inactive
CCn1ccnc1CC1COc2ccccc2O1 (stereo unspecified)	inactive
CN(C)C(=O)Oc1ccc[n+](C)c1	inactive
Cc1nnc(SCC2=C(C(=O)O)N3C(=O)[C@@H](NC(=O)Cn4cnnn4)[C@H]3SC2)s1	inactive
CN(C)CC[C@@H](c1ccc(Br)cc1)c1ccccn1	inactive
C[C@H](CS)C(=O)N1CCC[C@H]1C(=O)O	inactive

Compound	outcome
Cc1ccc(S(=O)(=O)NC(=O)NN2CCCCCC2)cc1	inactive
CNCCC(Oc1ccccc1OC)c1ccccc1 (stereo unspecified)	inactive
CC(C(=O)O)c1ccc(CC2CCCC2=O)cc1 (stereo unspecified)	inactive
OC(CCN1CCCCC1)(c1ccccc1)C1CCCCC1 (stereo unspecified)	inactive
c1ccc2c(c1)CCCC2C1=NCCN1 (stereo unspecified)	inactive
OCCN1CCN(CC/C=C2/c3ccccc3Sc3ccc(C(F)(F)F)cc32)CC1	inactive
Nc1c2c(nc3ccccc13)CCCC2O (stereo unspecified)	inactive
NC(N)=N/N=C/c1c(Cl)cccc1Cl	inactive
CCNC(=O)N1CCN(CCCC(c2ccc(F)cc2)c2ccc(F)cc2)CC1	inactive
CCN(CC)CC(=O)Nc1c(C)cccc1C	inactive
Cc1cc(C)c(/C=C2\C(=O)Nc3ccccc32)[nH]1	inactive
C(=C\c1ccccc1)/CN1CCN(C(c2ccccc2)c2ccccc2)CC1	inactive
C[C@]12CCC(=O)C=C1CC[C@@H]1[C@@H]2CC[C@@]2(C)[C@H]1CC[C@]2(O)C(=O)CO	inactive
Cc1nc2c([nH]1)c(=O)n(C)c(=O)n2Cc1ccco1	inactive
COCCc1ccc(OCC(O)CNC(C)C)cc1 (stereo unspecified)	inactive

What follows are compounds tested against ATP-dependent DNA helicase Q1 (Homo sapiens) (UniProt P46063) (assay: qHTS Validation Assay for Inhibitors of RecQ-Like Dna Helicase 1 (RECQ1) (AID 2353)). Details: recombinant RECQ1 helicase DNA unwinding assay; series mostly up to 25.6 µM.
Chain of ATP-dependent DNA helicase Q1 (Homo sapiens) (P46063 whole entry, looked up): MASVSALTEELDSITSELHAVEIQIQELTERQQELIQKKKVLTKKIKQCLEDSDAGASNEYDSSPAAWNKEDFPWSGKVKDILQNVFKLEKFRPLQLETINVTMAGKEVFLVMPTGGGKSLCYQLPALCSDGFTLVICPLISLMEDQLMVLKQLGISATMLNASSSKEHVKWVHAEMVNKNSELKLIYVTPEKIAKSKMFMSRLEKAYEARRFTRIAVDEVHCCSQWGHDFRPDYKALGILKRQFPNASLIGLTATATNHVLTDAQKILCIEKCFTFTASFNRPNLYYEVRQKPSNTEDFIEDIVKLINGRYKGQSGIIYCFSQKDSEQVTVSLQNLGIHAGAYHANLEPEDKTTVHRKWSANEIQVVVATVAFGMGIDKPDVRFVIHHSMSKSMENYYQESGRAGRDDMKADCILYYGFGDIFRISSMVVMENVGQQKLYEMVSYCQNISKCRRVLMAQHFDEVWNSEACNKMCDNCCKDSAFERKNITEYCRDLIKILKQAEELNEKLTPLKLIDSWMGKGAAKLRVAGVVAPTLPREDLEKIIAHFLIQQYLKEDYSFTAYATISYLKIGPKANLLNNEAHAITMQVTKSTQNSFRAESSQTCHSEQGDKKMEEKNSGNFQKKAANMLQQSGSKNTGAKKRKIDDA
Summary of the method: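 50 nM RECQ1T1 preincubated 15 min with compound in Tris pH 8.0 buffer with MgCl2, DTT, Tween-20 and 2.5 ug/ml poly(dI-dC); started with 200 nM TAMRA/BHQ-2 forked duplex and 2 mM ATP. Unwinding read as fluorescence (525/598 nm), two reads 2 h apart.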

Compound	Potency
CCCCNC(=O)NS(=O)(=O)c1ccc(C)cc1	inactive
CN(C(=O)CCCOc1ccc2[nH]c(=O)ccc2c1)C1CCCCC1	inactive
O=C1NCN(c2ccccc2)C12CCN(CCCC(c1ccc(F)cc1)c1ccc(F)cc1)CC2	inactive
NC(Cc1ccc(Cl)cc1)C(=O)O (stereo unspecified)	inactive
COCCOC(=O)C1=C(C)NC(C)=C(C(=O)OC(C)C)C1c1cccc([N+](=O)[O-])c1 (stereo unspecified)	inactive
CCN(Cc1ccncc1)C(=O)C(CO)c1ccccc1 (stereo unspecified)	inactive
Fc1ccc(C(c2ccc(F)cc2)N2CCN(C/C=C/c3ccccc3)CC2)cc1	inactive
Cc1scc2c1N(C(=O)CN1CCN(C)CC1)c1ccccc1NC2=O	inactive
COc1cc(Cc2cnc(N)nc2N)cc(OC)c1OC	inactive
CC(=O)Oc1cc(C(C)C)c(OCCN(C)C)cc1C	inactive
CO[C@@]1(NC(=O)CSCC#N)C(=O)N2C(C(=O)O)=C(CSc3nnnn3C)CS[C@@H]21	inactive
CC(=O)OCC1=C(C(=O)O)N2C(=O)[C@@H](NC(=O)Cc3cccs3)[C@H]2SC1	inactive
CCn1ccnc1CC1COc2ccccc2O1 (stereo unspecified)	inactive
CN(C)C(=O)Oc1ccc[n+](C)c1	inactive
Cc1nnc(SCC2=C(C(=O)O)N3C(=O)[C@@H](NC(=O)Cn4cnnn4)[C@H]3SC2)s1	inactive
CN(C)CC[C@@H](c1ccc(Br)cc1)c1ccccn1	inactive
C[C@H](CS)C(=O)N1CCC[C@H]1C(=O)O	inactive
CCOC(=O)C1=C(C)NC(C)=C(C(=O)OC)C1c1cccc(Cl)c1Cl (stereo unspecified)	inactive

Compound	Potency
Cc1ccc(S(=O)(=O)NC(=O)NN2CCCCCC2)cc1	inactive
CNCCC(Oc1ccccc1OC)c1ccccc1 (stereo unspecified)	inactive
CC(C(=O)O)c1ccc(CC2CCCC2=O)cc1 (stereo unspecified)	inactive
OC(CCN1CCCCC1)(c1ccccc1)C1CCCCC1 (stereo unspecified)	inactive
c1ccc2c(c1)CCCC2C1=NCCN1 (stereo unspecified)	inactive
OCCN1CCN(CC/C=C2/c3ccccc3Sc3ccc(C(F)(F)F)cc32)CC1	inactive
Nc1c2c(nc3ccccc13)CCCC2O (stereo unspecified)	inactive
NC(N)=N/N=C/c1c(Cl)cccc1Cl	inactive
CCNC(=O)N1CCN(CCCC(c2ccc(F)cc2)c2ccc(F)cc2)CC1	inactive
CCN(CC)CC(=O)Nc1c(C)cccc1C	inactive
COc1ccc([C@@H]2Sc3ccccc3N(CCN(C)C)C(=O)[C@@H]2OC(C)=O)cc1	inactive
C(=C\c1ccccc1)/CN1CCN(C(c2ccccc2)c2ccccc2)CC1	inactive
C[C@]12CCC(=O)C=C1CC[C@@H]1[C@@H]2CC[C@@]2(C)[C@H]1CC[C@]2(O)C(=O)CO	inactive
Cc1nc2c([nH]1)c(=O)n(C)c(=O)n2Cc1ccco1	inactive
CN(C)CCN(Cc1cccs1)c1ccccn1	inactive
COCCc1ccc(OCC(O)CNC(C)C)cc1 (stereo unspecified)	inactive
c1cc(CN2CCCCC2)cc(OCCCNc2nc3ccccc3s2)c1	inactive

Source: PubChem BioAssay (NCATS)
